Data from the supplement of paper PMC11417369.
± gives the standard deviation of the averaged measurements. Over roughly 25,000 sequences, “ln(normalized median fluorescence intensity)” has its median near 8.6; the highest 2% begin near 10. The full list was thinned out, with the highest values kept by preference.

What follows are sequences tested on PfAP2-EXP AP2 domain (GST-tagged) (assay: gcPBM binding intensity (ln(normalized median fluorescence intensity)); higher = stronger DNA binding).
Outline: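 GST-tagged P. falciparum DNA-binding domains, expressed in E. coli (about 25 μg on average), were applied for 1 h to an Agilent 4 × 180k array of primer-extended double-stranded 36-bp intergenic genomic probes plus negative controls. The binding buffer was 1× PBS with 1% milk, 0.2 mg/ml BSA, 0.5% salmon testes DNA and 0.03% Triton X-100. Bound protein was detected with Alexa488 anti-GST antibody and scanned at 488 nm. Binding intensity is the highest Masliner-normalised natural-log median intensity across replicate spots of either probe orientation.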

Sequence | gcPBM binding intensity (ln)
AAGATGGTAAAGAATTGTACGCGCATATATATATTT [XGTACX_site3904] | 9.69 ± 0.42
ATATCTTAAATTATTTGTACATATATATATATATAT [XGTACX_site8034] | 10.3 ± 0.27
TTTATTTTGTAGTGTACACATATATATATATATATA [CACACA_site5843] | 10.3 ± 0.36
CAATTATTGTAATGCATGCACTGAATATAAAAAGAA | 10.3 ± 0.23
AATATAATATAATGCACACATAAAAAAAAAAAAATC [CACACA_site1303] | 8.7 ± 0.32
CATATTCCCCCCCACACACACACACCCATACATACC [CACACA_site2303] | 11.1 ± 0.18
ATTTGTATATATTAATGTACACACATGCGTATGTTC [XGTACX_site7579] | 8.73 ± 0.41
TATATATATATATACACATGCAAAAATTTTTAATTT [TGCATGCA_site82] | 10.2 ± 0.35
AAAAAGGTTATTGGTACACACATATGTATATATATA [CACACA_site552] | 9.3 ± 0.057
AACATATACACGAACACACACACATATATATATATA [CACACA_site502] | 10.1 ± 0.38
TTTTTTAAAAATATTATCATCGTAACAAGAAATCGA [CACACA_negctrl_site1111] | 8.45 ± 0.4
ATTATTAATAATTGTGTGCACAAATATTTATATGCT | 8.86 ± 0.092
TGTACAAATATGTACACACACACATATATATATATA [CACACA_site584] | 9.95 ± 0.31
AATCTTAAAAATATATGTACTAAAAAAAAAAAAAAT [XGTACX_site6195] | 8.37 ± 0.47
ATAATGTAGAACTAGAGTACATAAAAAAATAAACAT [XGTACX_site5205] | 9.06 ± 0.47
ATATATATATATATATGTACATACAATTATATTCTC [XGTACX_site1133] | 10.2 ± 0.29
ATATATATGTATGTATGTACTTATTTATTTATTTAT [XGTACX_site7740] | 8.32 ± 0.16
TATATATATATATATTGTACATATTGTATATATTGT [XGTACX_site3212] | 9.98 ± 0.21
ACATACATACACCCACGTACGTACCGAAACACCACC [XGTACX_site1212] | 9.11 ± 0.35
ATTATATAATTGTCTTCACACACACCGATATATATA [CACACA_site8883] | 8.93 ± 0.51

Sequence | gcPBM binding intensity (ln)
AAGAAATAAATACATACACACATATATAAATAAATA [CACACA_site7559] | 8.68 ± 0.18
TTACACATACATATGTGGGAAAATATTGCTACATAT [CACACA_negctrl_site463] | 8.57 ± 0.49
TTTATTATTATATTATTTTAATTTTTCTTTAGTACA [GTGCAC_negctrl_site392] | 8.29 ± 0.32
TACGAAATCATATGTACACACACATATATATATATA [CACACA_site5216] | 10.1 ± 0.39
CATATACATACACATACACACATACACCCATACACA [CACACA_site8514] | 8.77 ± 0.55
TATATTTCAGGGGGGAGTACAAATTTTTTTATATAA [XGTACX_site1600] | 10.9 ± 0.38
TAATTTCTTTAGGGGGTGCTTTTATAGTTTTTATTA | 10.4 ± 0.54
AGAATAATAAAATGGGTGCAATAGTTTTTTTTTTTT [GTGCAC_site9823] | 8.59 ± 0.13
ATATATATATATATATGTACTTATGTCATCATTAAA [XGTACX_site5316] | 10.3 ± 0.35
TGTATATTTGTTGTTACACACATATATTTTTTTTTT [CACACA_site128] | 8.53 ± 0.3
CATATTTGCACTTTCACACATAAATATATAACTATA [CACACA_site6016] | 8.91 ± 0.31
TATTTAATTACATGAACACACATTATGTATTTTTAA [CACACA_site2962] | 8.3 ± 0.3
GCATCCCTTTTTATGTGTACATACAAAGGCAATTAC [XGTACX_site6977] | 8.86 ± 0.33
TCTTTTTCTTCTTATGTGCACATCAATTATGCTTCT | 9.33 ± 0.35
TTTAATATATATATGTGTACATATAAATTATATATA [XGTACX_site8511] | 8.2 ± 0.23
GTGAGTGAAATATGCAAACACACACCCGAAAAATGT [CACACA_site3197] | 8.7 ± 0.57
CACAGACACCCATACACACACATACCCATATATATA [CACACA_site5023] | 8.79 ± 0.32
AATGAATAATTATTTTGTACATAATATTATATTTAT [XGTACX_site5350] | 8.34 ± 0.36
CATACACAGAAACACACACACATATATACATATATA [CACACA_site1094] | 8.59 ± 0.56
GATCTATATATCATTACACACTTGAATTACTTAAAA [CACACA_site21] | 8.49 ± 0.36

Sequence | gcPBM binding intensity (ln)
TGTGCACGTTCTGTGACACACATTTAAATGTGCTTA [CACACA_site176] | 8.62 ± 0.35
ATAATAATAGTAATATGTACATATATATATATATAT [XGTACX_site7437] | 10.2 ± 0.53
AACCAAATTTCACCATGTACATATTGATAAATATAT [XGTACX_site1374] | 8.7 ± 0.34
AAAACTATATTAATGTGTACACATCAAAATATTAAT [XGTACX_site6767] | 8.65 ± 0.13
TATATATTATATATATGTACATATTGTTGTGTATAT [XGTACX_site767] | 8.63 ± 0.29
TCATAAAAAGGAATCTTTAAGATATTTTATAAGCTC [XGTACX_negctrl_site18] | 8.06 ± 0.5
AATGATTTTAAATGAACATAATTTATATTCATAACA [GTGCAC_negctrl_site256] | 8.04 ± 0.42
TTATAATTTAATAAATGTACATAAATAATATACATA [XGTACX_site7271] | 8.26 ± 0.18
TTTATATTTATATAAATATAATATATATGAATTATA [XGTACX_negctrl_site466] | 8.19 ± 0.51
ACAAATAAGTTTTATACACACATATAAGTAAATACA [CACACA_site4157] | 8.57 ± 0.29
TTATTTTATCACACATGTACATATGTTAATTTTTTT [XGTACX_site5598] | 8.84 ± 0.33
ATTATATATATATATAAACACACATAAATATAAATA [CACACA_site8291] | 8.56 ± 0.38
TAGTAATATGTATCCATACACACATACATTTTATTT [CACACA_site873] | 8.52 ± 0.41
AAAAGATAATTATGCACACACACACCCAGACACAAC [CACACA_site5428] | 9.11 ± 0.4
TATTTAAGAATATGAAGTACATATATTATTTAAAAA [XGTACX_site7897] | 8.15 ± 0.29
AAAAATAAAAAAAGCACACACATATAAATAAATATA [CACACA_site6968] | 8.69 ± 0.6
ATTTATATTTTTTAATGTACATTTATATGTATACAA [XGTACX_site4555] | 8.78 ± 0.41
AAAAAAAAAAAATACACACACACATATATATATATA [CACACA_site731] | 10.2 ± 0.18
